PubChem BioAssay (Tox21)
“And” between values parts separate entries of the source, which are not always exact repeats. Equal values may be shown once. Results filed as inconclusive are left out. A call without a number means that no potency is given here. Some structures have more than one record in an assay (separate samples or runs), and their calls can disagree. The source made the active and inactive calls. Calls come from the whole dose curve; as a rule, active = well fitted cell-killing curve with a large enough effect in the repeat runs; inconclusive = weak or mixed curves, or effect the other way; inactive = flat fitted curve, though single readings scatter.
Potency is the fitted concentration of half-maximal effect.

Test: qHTS RealTime-Glo MT Cell Viability Assay in HEK293 cells - 24 hour (AID 1224886); note: nearly all actives have a fitted effect of over 50% in size
Conditions: RealTime-Glo luminescence; series mostly up to 76.8 µM
Text: National Center for Advancing Translational Sciences [NCATS]
NIH Chemical Genomics Center [NCGC]
U.S. Environmental Protection Agency [EPA]
National Institutes of Environmental Health Sciences [NIEHS]
National Toxicology Program [NTP]
U.S. Food and Drug Administration [FDA]
Measure of cell viability is critical in the cell-base assay. Analysis of cell viability is necessary for the characterization of cell responses to cytotoxic drugs and environmental stress. A RealTime-Glo MT Cell Viability Assay to monitor cell viability in real time of continues cell culture during 40 hours of compound treatment was used to screen Tox21 10K library compounds in Hek293 cells. The RealTime-Glo MT Cell Viability Assay is a nonlytic, homogeneous, bioluminescent method to measure cell viability in real time using a simple, plate-based method. The assay involves adding NanoLuc luciferase and a cell-permeant prosubstrate to cells in culture. Viable cells reduce the proprietary prosubstrate to generate a substrate for NanoLuc luciferase. This substrate diffuses from cells into the surrounding culture medium, where it is rapidly used by the NanoLuc Enzyme to produce a luminescent signal. The signal correlates with the number of viable cells, making the assay well suited for cytotoxicity studies.
Tox21 Assay Protocol Summary:
The mixture of Hek293 cell suspension and reagents were dispensed at 600cells/6 ul/well in 1536-well tissue culture treated black solid bottom plates using a Multidrop dispenser. After the assay plates were incubated at a 37 C/5% CO2 incubator for 5 hours, 23 nL of compounds dissolved in DMSO, positive and negative controls was transferred to the assay plate by a pintool work station. The plates were incubated at 37 C for 40 hours. The luminescence intensity were measured at 0h, 8h, 16h, 24h, 32h and 40h time points using ViewLux plate reader during compound treatment.
With COc1ccc2nc(N)sc2c1 the Potency was “inactive and 3.09 µM (active)”.
For C=C[C@H]1CN2CC[C@H]1C[C@H]2[C@H](O)c1ccnc2ccc(OC)cc12, the Potency was “inactive”.
With ClC/C=C/CCl the Potency was “inactive”.
With O=C(O)CCCCCCCCCCCC(=O)O the Potency was “inactive”.
For COc1ccc(C(=O)c2ccccc2O)c(O)c1, the Potency was “inactive”.
For CC/C(=C(/CC)c1ccc(O)cc1)c1ccc(O)cc1, the Potency was 12.2 µM (active) and 27.5 µM (active).
For CCCCCCCCCCC(CO)CCCCCCCC (stereo not given), the Potency was “inactive”.
In the case of C/C=C/C(=O)N(CC)c1ccccc1C, the Potency was “inactive”.
For c1ccc2c(c1)[nH]c1ccccc12, the Potency was “inactive”.
In the case of Brc1nc2ccccc2s1, the Potency was “inactive”.
For C=CC(C)(O)CCC=C(C)C (stereo not given), the Potency was “inactive”.
For CC(=O)O[C@]1(C(C)=O)CC[C@H]2[C@@H]3C=C(C)C4=CC(=O)CC[C@]4(C)[C@H]3CC[C@@]21C, the Potency was 19.5 µM (active).
For CCCCCCCCCCCCO, the Potency was “inactive”.
With CCCCCCCCCCCCCO the Potency was “inactive”.
With NCCOCCO the Potency was “inactive”.
With Cc1ccc(C(C)(C)C)c(O)c1 the Potency was “inactive”.
For c1ccc2c(c1)ccc1ncccc12, the Potency was “inactive”.
In the case of CC(C)[N+](C)(CCOC(=O)C1c2ccccc2Oc2ccccc21)C(C)C, the Potency was “inactive”.
With FC(F)(F)C(Cl)Br (stereo not given) the Potency was “inactive”.
For CNC[C@H](O)c1ccc(O)c(O)c1, the Potency was “inactive”.
For C=CCOC(=O)C(=C)C, the Potency was “inactive”.
In the case of Nc1cc([N+](=O)[O-])ccc1C(=O)O, the Potency was “inactive”.
With CCc1cccc2c3c([nH]c12)C(CC)(CC(=O)O)OCC3 (stereo not given) the Potency was “inactive”.
With NCCS(=O)(=O)O the Potency was “inactive”.
With NCCN the Potency was “inactive”.
With OCCNCCO the Potency was “inactive”.
In the case of Cc1ccc([N+](=O)[O-])c(C)c1, the Potency was 38.9 µM (active) and inactive.
In the case of CC[C@]12CCCN3CCc4c(n(c5ccccc45)[C@@](O)(C(=O)OC)C1)[C@@H]32, the Potency was “inactive”.
For O=C1OC2(c3ccccc31)c1cc(I)c(O)c(I)c1Oc1c2cc(I)c(O)c1I, the Potency was 49.1 µM (active) and inactive.
In the case of CCC(=O)O[C@H]1[C@H](O[C@@H]2[C@@H](C)[C@H](O[C@H]3C[C@@](C)(OC)[C@@H](O)[C@H](C)O3)[C@@H](C)C(=O)O[C@H](CC)[C@@](C)(O)[C@H](O)[C@@H](C)C(=O)[C@H](C)C[C@@]2(C)O)O[C@H](C)C[C@@H]1N(C)C, the Potency was “inactive”.
For C1CN(SSN2CCOCC2)CCO1, the Potency was “inactive”.
For C=CC(=O)OCCCC, the Potency was “inactive”.
For CCCOCCO, the Potency was “inactive”.
In the case of CN(C)C, the Potency was “inactive”.
In the case of CCC/C=C/C=O, the Potency was “inactive”.
For C=CCCCCCCCCCC, the Potency was “inactive”.
For Clc1ccc(Sc2cc(Cl)c(Cl)cc2Cl)cc1, the Potency was “inactive”.
With c1ccc2cc3ccccc3cc2c1 the Potency was “inactive”.
For CC(=O)[C@@]1(O)CC[C@H]2[C@@H]3C[C@H](C)C4=CC(=O)C=C[C@]4(C)[C@@]3(F)[C@@H](O)C[C@@]21C, the Potency was 27.5 µM (active) and inactive.
For O=Cc1ccccc1C=O, the Potency was “inactive”.
